Experimental data taken from ChEMBL document CHEMBL3988442, “University of Dundee, Small-Polar-MMV Screening Library” (2021).
Hit rate of the full screen: of about 38,000 compounds, about 1,200 (3.2%) showed an effect of 50% or more. The median lay at about -58%. For the sample, strong results were picked, then their nearest neighbours and some compounds at random.

Tested on: Plasmodium falciparum
Assay: Calibr Malaria Delayed Death Assay SOP
Format: functional, organism-based
Parameters: scale not given: in the data most compounds retested in dose-response had high values
Settings: concentration 4.99e-06 (unit not given; other assays of the set use mol/L)

| SMILES | Percent Effect |
| --- | --- |
| Cc1nnsc1C(=O)NCc1cccnc1N1CCc2ccccc2C1 | -86.78% |
| COc1ccc(NC(=O)CCN2CC=C(c3cnn(C)c3)CC2)c(C)c1 | -34.98% |
| O=C(O)C(F)(F)F.O=C(O)C(F)(F)F.c1coc(CN2CCCn3c(CN4CCOCC4)nnc3C2)c1 | -56.94% |
| Cl.Cl.NCC1[C@H]2CN(CCc3ccccc3)C[C@@H]12 (stereo partly specified) | 86.43% |
| COC[C@@H]1CCC[C@@]12CN(C(=O)C1CCOCC1)CCO2 | -66.15% |
| CC(C)(C)n1cc(C2=CCN(CCc3ccccc3)CC2)cn1 | 67.25% |
| CCc1ccc2nc(NCCCN(CCO)CCO)cc(C)c2c1 | 83.32% |
| CC(=O)c1cc2c(=O)[nH]c(=O)n(C)c2nc1C | -16.7% |
| COc1ccc(CCNC(=O)NC2CCCC2)cc1OC | -80.35% |
| CC(C)S(=O)(=O)CCN1CCN(C(C#N)c2ccccc2)CC1 (stereo unspecified) | -69.53% |
| CCN1CCC(CNCc2cc(C)ccc2OC)C1 (stereo unspecified) | 82.22% |
| CNS(=O)(=O)c1cccc(C(C)NCc2ccccc2)c1 (stereo unspecified) | 57.8% |
| N#Cc1cc(F)c(NCc2ccc(F)cc2)c(F)c1 | -56.06% |
| CCC(Nc1nc(CCN)nc2ccccc12)c1cccs1 (stereo unspecified) | 62.16% |
| COc1coc(C(=O)Nc2nc(-c3ccncc3)cs2)cc1=O | -115.6% |
| CC(NC(=O)N1CCC1)c1ccc(S(N)(=O)=O)cc1 (stereo unspecified) | -105.8% |
| CC(C)N1C(=O)C2(CCN(C)CC2)c2cc(F)ccc21.Cl | -16.08% |
| Cc1ccccc1CNc1ccccc1OCC(=O)N1CCOCC1 | 13.74% |
| CCc1nc(CN(C)C(=O)c2ccc(OCCCOC)nc2)cs1 | -70.62% |
| O=C(c1ccccn1)N1CCN(c2cnnc(N3CCCC3)c2)CC1 | -112.9% |
| CCOCC(O)CN1CCN(C(=O)c2ccc(OC)cc2)CC1 (stereo unspecified) | -30.2% |
| Cc1ccc(S(=O)(=O)N2CCN(Cc3ccncc3)CC2)c(Cl)c1 | 0.628% |
| CCc1[nH]c2c(CNc3nc(C)cc(NC)n3)cc(C)cc2c1C | 88.9% |
| O=C(CCN1CCCC1c1cccc(F)c1)N1CCc2sccc2C1 (stereo unspecified) | 40.53% |
| CNCC[C@H]1CC(C)(C)Oc2ccc(OCC3CC3)cc21 | 74.97% |
| Cn1ccnc1CN1CCc2ncnc(N3CCCC(C#N)C3)c2CC1 (stereo unspecified) | -81.1% |

| SMILES | Percent Effect |
| --- | --- |
| CN(Cc1ccc(C#N)cc1)CC1CCS(=O)(=O)C1 (stereo unspecified) | -39.39% |
| O=S(=O)(Cc1ccccc1F)NCCCN1CCCCC1 | 18.19% |
| O=C(NCCC(=O)N1CCCC1)c1cccnc1 | -130.5% |
| COCC(=O)Nc1ccc2c(c1)C1(CCOCC1)CN2CCF.O=C(O)C(F)(F)F | -73.75% |
| CCOCCNCC1CCN(CCO)CC1 | -86.72% |
| Cc1cc(C)nc(NC2CCc3nc(C)nn3C2)n1 (stereo unspecified) | -11.11% |
| CNc1cc(C)nc(-c2cc(NC)nc3[nH]ccc23)n1 | 49.01% |
| O=C(N[C@@H]1CN(Cc2cccc(F)c2)C[C@H]1O)c1cscn1 | -187.1% |
| Cc1ccc(C)c(-n2ccc3nc(N4CCCC4)ncc3c2=O)c1 | -31.4% |
| Cc1cc(N(Cc2cccnc2)C2CC2)n2nc(C(F)(F)F)nc2n1 | 22.81% |
| Cc1cc(CN2CCO[C@H]3[C@H](OCc4csc(C)n4)CC[C@@H]32)no1.O=C(O)C(F)(F)F.O=C(O)C(F)(F)F | -78.11% |
| Cc1cnccc1N1CCN(C[C@]2(O)CCCN3CCCC[C@@H]32)CC1 | 73.88% |
| O=C1CCCN1CCC1CCN(C2CCCNC2)CC1 (stereo unspecified) | -108.9% |
| Cc1ccc(-c2nc(CN3CCCC(Cn4cncn4)C3)co2)cc1 (stereo unspecified) | -95.97% |
| Cc1cc(=O)[nH]c(=O)n1-c1ccccc1Br | -82.44% |
| Cn1cc(N2CCC3(CCCN(Cc4ccoc4)C3)C2=O)cn1 (stereo unspecified) | -100.7% |
| N#CCCCS(=O)(=O)NC1(c2cccc(Cl)c2)CC1 | -108.7% |
| CN(Cc1ccccc1)c1ncccc1CNC(=O)c1ccnn1C | -17.51% |
| CCn1ncnc1CN1CCc2[nH]cnc2C1c1ccccn1 (stereo unspecified) | -50.88% |
| O=C1CC(CNc2cncc(Cl)n2)c2ccccc2N1 (stereo unspecified) | 64.58% |
| Cc1noc([C@@H]2CC[C@@H]3[C@@H](CCN3S(=O)(=O)c3ccccc3)O2)n1 | -19.99% |
| Cc1ccc(CN2CCCC3(CCN(Cc4ccc(C)o4)C3)C2)o1 (stereo unspecified) | 14.98% |
| C[C@@H]1CN(C2CCN(Cc3nn(C)c4cccc(Cl)c34)CC2)C[C@H](C)O1 | -11.21% |
| Cc1nc(C)n(C2CCCN(C(=O)CCCNc3ncccn3)C2)n1 (stereo unspecified) | -99.16% |
| CCc1cccc(N2CCC(NC(=O)c3ccoc3C)CC2)c1 | -20.41% |
| Cc1ccccc1N1CCN(C(=O)CC(C)C)CC1 | -106.5% |

| SMILES | Percent Effect |
| --- | --- |
| CC(C)N(C)CCC(=O)N1CCCC(c2ccc(C(=O)O)cc2)C1 (stereo unspecified) | -175.3% |
| COc1ccc2c(c1)NC(=O)C2OC(=O)Cc1ccccc1C (stereo unspecified) | 10.16% |
| O=C(O)[C@@H]1CN(C(=O)c2ccc(F)c(F)c2)C[C@H]1c1cccc(F)c1 | -108.3% |
| CC(C)[C@@H]1CN(C2CCN(Cc3ccccc3)CC2)C[C@H]1NS(C)(=O)=O | 2.556% |
| CC[C@H]1CN2CC[C@H]1C[C@@H]2CNCc1cccc(C#N)c1 | 34.74% |
| c1csc(C(CNCc2cccc3c2OCO3)N2CCOCC2)c1 (stereo unspecified) | 39.98% |
| Cc1cccc(CN2CC[C@@H]3[C@@H](CO[C@H]3CNc3ncccn3)C2)n1.O=C(O)C(F)(F)F.O=C(O)C(F)(F)F.O=C(O)C(F)(F)F | -54.04% |
| CC(C)N1CCC2(CC1)CC(NS(C)(=O)=O)c1ccccc1O2.O=C(O)C(F)(F)F (stereo unspecified) | -16.02% |
| O=C(O)C(F)(F)F.O=C(c1c[nH]cn1)N1CCC(F)(F)C2(CCN(c3cccc(F)c3)C2)C1 (stereo unspecified) | 85.76% |
| CN(C)C(=O)N1CCCC2(CCN(Cc3ccc(Cl)c(F)c3)C2)C1 (stereo unspecified) | 40.95% |
| CSCc1ccc(C(=O)N2CCN(CC(C)O)CC2)cc1 (stereo unspecified) | -108.1% |
| O=C1CN(C(=O)c2ccc(Cl)cc2)CC(O)CN1Cc1cccs1 (stereo unspecified) | -105.2% |
| CC(C)C(NC(=O)N1CCS(=O)(=O)CC1)c1ccccc1Cl (stereo unspecified) | -66.72% |
| Cc1nn(C)cc1-c1cc(C(F)(F)F)nc(NC2CCN(C)CC2)n1 | -72.67% |
| Cc1cc(CN(C)C2CCCN(Cc3noc(C)n3)C2)no1 (stereo unspecified) | -96.62% |
| FC(F)(F)CCc1ccnc(N[C@H]2CC[C@H](n3cnnc3)CC2)n1 | -55.01% |
| O=C(NCCC1CCN(CC(F)(F)F)CC1)C1CCCO1 (stereo unspecified) | -133.7% |
| Cn1nc(CN2CCCN(C3CCCC3)CC2)c2c(Cl)cccc21 | 68.46% |
| CNC(=O)CC1CC2(CCNCC2)c2cc(F)ccc21 (stereo unspecified) | -118.7% |
| Cc1ccc(N2CC[C@H](OCC3CC3)[C@@H]2Cc2cccnc2)nn1.O=C(O)C(F)(F)F | -86.08% |
| CC(C)c1nccn1C1CCCN(C(=O)CCCc2ccccn2)C1 (stereo unspecified) | -134.4% |
| O=C1CCCCCN1Cc1cccc(OC(F)F)c1 | -103.2% |
| COCCNS(=O)(=O)c1cccc2c1CN(C(=O)c1cc(C)on1)CC2 | -82.56% |
| OC(CNc1ccncn1)CN1CCCCCC1 (stereo unspecified) | -2.039% |
| Cn1cc(C2=CCN(CCCC(=O)Nc3ccc(C#N)cc3)CC2)cn1 | -71.5% |
| Cc1nc[nH]c1CN1CCN(C(=O)C2CC2)[C@H]2CS(=O)(=O)C[C@H]21 | -108.2% |

| SMILES | Percent Effect |
| --- | --- |
| COc1cccc(CN2CCCC2Cn2nc(C)nc2C)c1 (stereo unspecified) | -44.63% |
| CN(Cc1ccccc1)C(=O)CCNS(=O)(=O)c1cccnc1 | -47.09% |
| CCc1cc(C(C)Nc2nc(-c3cccnc3)nc3c2CNC3)on1 (stereo unspecified) | -34.82% |
| Cc1nc(C)n(CC2CCCN(Cc3ccc(F)cc3C#N)C2)n1 (stereo unspecified) | -108% |
| Cc1nc(CN2CCCC(NCc3ccc4ccccc4c3)C2)no1 (stereo unspecified) | -12.45% |
| COCCN1CCN(CCCS(=O)(=O)c2ccccc2)CC1C (stereo unspecified) | -125.8% |
| COCCN(C)C[C@@H]1CN(C(=O)NC2CCCCC2)C[C@@H]1CO | -45.61% |
| NCC(c1ccccc1)N1CCc2sccc2C1 (stereo unspecified) | 56.94% |
| O=C(CCNS(=O)(=O)c1ccccc1F)NCc1ccoc1 | -33.2% |
| COCCNC(=O)Cn1cc(NC(=O)c2cccc(Cl)c2Cl)cn1 | -59.07% |
| CCCOC1CCCN(c2nc(COC)nc3c2cnn3C)C1 (stereo unspecified) | -157.4% |
| Cn1ccnc1CCNC(=O)C1CCCN(Cc2cccc(F)c2)C1 (stereo unspecified) | 58.15% |
| COc1ccccc1C(=O)NC(c1ccccn1)[C@H]1CC[C@H](CN)CC1 (stereo partly specified) | -2.636% |
| CC(C)c1nnc(CN2CC(n3cccn3)Cc3ccccc32)o1 (stereo unspecified) | -227.8% |
| Cc1nc(-c2cccc(C(=O)O)c2)cc(C2CCCN(C(C)C)C2)n1 (stereo unspecified) | -116.2% |
| COc1cc(I)c(Cl)cc1C(=O)N(C)CC(=O)NC(C)(C)C | -34.35% |
| O=C(c1scc2c1OCCO2)N1CCOC(Cc2ccc(F)cc2)C1 (stereo unspecified) | -16.04% |
| Cc1ccc(NC(C(N)=O)c2ccc(F)cc2)cc1 (stereo unspecified) | -42.35% |
| Cn1cc(C2COC3(CCN(C(=O)c4ccccn4)CC3)C2)cn1.O=C(O)C(F)(F)F (stereo unspecified) | -70.09% |
| CCn1nc2c(cc1=O)CN(Cc1nc(CCOC)no1)CC2 | -158.3% |
| CC(C)NC(=O)CC1COC2(CCN(Cc3cccs3)CC2)C1.O=C(O)C(F)(F)F (stereo unspecified) | -6.903% |
| COCCN1CCC(CNC(=O)Nc2ccc(F)c(Cl)c2)C1 (stereo unspecified) | -33.14% |
| NCc1ccc(Oc2cccc(Cl)c2Cl)cc1 | 19% |
